Compounds with a hit are over-represented: about 7.9% of the library has one in this group of screens.
HCV inhibitor – qHTS Assay for Inhibitors of Hepatitis C Virus (HCV); 340,000 tested, 3.4% active; Huh7.5.1 HCVcc-Cre infection, luciferase reporter, 44 h; Potency, µM (top dose mostly 41.8 µM), without a hit: at the top dose activity change, negative = inhibition, usual class: inhibitors; active means well fitted inhibition curve with a large enough effect; inconclusive means small, poorly fitted or top-dose-only effect, or another doubt; inactive means no such curve, though single readings can be large or run the other way; further: potency means the concentration at half of the fitted maximal effect
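Cells seeded at 1,000/well and cultured 4 h, then compounds added followed by HCVcc-Cre virus (~0.5 moi). After 44 h further culture, luciferase substrate was added, plates held 15 min at room temperature, and luminescence read for 15 sec.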
FMDV inh – High Throughput Screening for Foot and Mouth Disease Virus Antivirals; FMDV antiviral cell-based qHTS; Potency, µM (highest dose often 57.9 µM), without a hit: at the top dose activity change, negative = inhibition, actives largely listed as inhibitors; 410,000 tested, 1.2% active; AID 1159524, 2015; calls by dose curve; tested in HEK293T cells; further: read-out not given here; potency means the concentration at half of the fitted maximal effect; nearly all actives have a fitted effect of over 45% in size
LASV entry inh – qHTS for Inhibitors of binding or entry into cells for Lassa Virus; Potency, µM (top dose mostly 37.9 µM), for the others: top-dose activity change, negative = inhibition, most hits filed as inhibitors; 300,000 tested, 1.2% active; AID 540256, 2011; Lassa virus pseudotype entry inhibition, cell reporter; calls by dose curve; tested in HEK293 cells; further: potency means the concentration at half of the fitted maximal effect; nearly all actives have a fitted effect of over 50% in size
Marburg entry inh – qHTS for inhibitors of binding or entry into cells for Marburg Virus; Marburg virus pseudotyped entry inhibition, cell reporter; Potency, µM (highest dose often 37.8 µM), for the others: top-dose activity change, negative = inhibition, hits mostly inhibitors; 300,000 tested, 1.8% active; calls by dose curve; tested in HEK293 cells; further: potency means the concentration at half of the fitted maximal effect
HCMV antiviral – qHTS Assay for inhibitors of the human cytomegalovirus (HCMV). HFF cells, HCMV-luciferase reporter, 72 h; stronger effect = lower value. activity change, negative = inhibition, % at 57.5 µM. 410,000 tested, 4.5% active. AID 1259415, 2018; in the data active means activity change below about -60%; inconclusive means no clear call, values can overlap the other calls; inactive means above about -39%
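Steps: HFFs plated, 16 h 37C; compounds added; HCMV-luciferase added to MOI 1 PFU/cell; 72 h 37C; OneGlo reagent, 5 min room temperature; luminescence read, normalized to controls.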
Starred values were filed as active, the others as inactive; ? = inconclusive; . = not tested or not shown; [ ] = dose if it differs, or a comment. On the % scale 0 is the no-effect control and ±100 the full control effect.

SMILES	HCV inhibitor	FMDV inh	LASV entry inh	Marburg entry inh	HCMV antiviral
CNC(=O)c1nnsc1S(=O)(=O)c1ccc(Cl)cc1	?	?	?	2.8µM*	-94*
COc1cccc(CN(C)C(=O)c2cccc(S(=O)(=O)N3CCN(c4ccc(F)cc4)CC3)c2)c1OC	?	20µM*	?	2µM*	-80*
O=C(Cc1ccccc1)OC(COCc1ccccc1)CN1CCOCC1 (stereo not given)	8%	-15%	5%	-3%[46.1 µM]	-88*
CN(C)c1ccc(C(C[N+](=O)[O-])c2c(N)n(C)c(=O)n(C)c2=O)c(F)c1C#N (stereo not given)	-8%	35µM*	.	.	.
COc1ccc(C(=O)CN2CCN(c3cc(C)nc4ccccc34)CC2)cc1	10µM*	?	.	.	-61*
CC(C)COc1ccc(CNC(=S)NCc2ccccc2)cc1	?	.	-8%	?	-82*
O=C(CCNC(=O)c1ccc(Cl)cc1)NCc1ccco1	6%	-8%	1%	1%	-20
O=C(/C=C/c1cccc(Cl)c1)NCc1cccs1	-21%	71%	?	4%	?
Cc1ccc2[nH]c(C(=O)N3CCc4c(cnc(C)c4CNC(=O)c4ccccc4F)C3)cc2c1	.	-6%	.	.	.
CCN=C1NN=C(c2cc(C)n(Cc3ccco3)c2C)CS1	-23%	0.079µM*	?	?	-84*
O=C(CSc1ccc(Cl)cc1)Nc1cccc(-c2nnc(-c3ccco3)o2)c1	19%	-17%	0%	?	6
O=C(N/N=C/c1ccc(N2CCOCC2)cc1)c1ccccc1OCCOc1ccccc1	8.9µM*	?	?	?	4
CN(C)CCOc1cc(Cl)cc(Cl)c1	0%	-10%	19%	1%	?
COCCNC(=S)N/N=C/c1ccc(N2CCOCC2)cc1	-29%	-6%	?	23µM*	-97*
OC(c1ccc(F)c(F)c1)c1ncc(-c2ccc(Cl)cc2)[nH]1 (stereo not given)	.	8%	.	.	-64*
CCCSc1ccc(-c2nn(-c3ccccc3)cc2/C=C(/C#N)C(=O)N2CCOCC2)cc1	?	-12%	?	7.1µM*	-15
O=C(Nc1ccc2nc(SCC(=O)N3CCOCC3)sc2c1)c1ccc(Br)cc1	.	?	1%[46.1 µM]	?	-4
COc1ccccc1Sc1nc(-c2ccccc2)ncc1OC	?	-20%	-1%[46.1 µM]	?	?
Cc1noc(C)c1COC(=O)c1cccc(S(=O)(=O)N2CCCCCC2)c1	2.2µM*	?	?	8.9µM*	25
CC(C)c1ccc(NC(=O)c2cc(S(=O)(=O)N3CCCC3)c[nH]2)cc1	?	-17%	.	.	-77*
CCOC(=O)c1sc(NC(=S)NC(=O)c2ccccc2)c(C(=O)OCC)c1C	?	-17%	-6%	-19%	-15
CCOC(=O)C1CCN(C(=O)c2ccc(NC(=O)c3nsc4ccccc34)cc2)CC1	.	19%	6%[46.1 µM]	.	31
Cc1ccc(S(=O)(=O)N2CCN(C(=O)CN3C(=O)c4ccc([N+](=O)[O-])cc4C3=O)CC2)c(C)c1	10%	-20%	-4%[46.1 µM]	14%	-22
CCCN(Cc1cc2cccc(C)c2[nH]c1=O)C(=O)c1cccc(Cl)c1	.	16%	?	-27%[46.1 µM]	19
Cn1c(N)c(C(=O)COC(=O)/C=C/c2ccc(Cl)cc2Cl)c(=O)n(C)c1=O	15%	40µM*	5%	-5%	-4
SMILES	HCV inhibitor	FMDV inh	LASV entry inh	Marburg entry inh	HCMV antiviral
CC1(C)CC(=O)C(N=Nc2ccc(Br)cc2)=C(O)C1	-21%	1%	4%	11%[46.1 µM]	-60*
CC1(C)C2CC[C@]3(C)C(CC=C4[C@@H]5C[C@@](C)(CO)[C@@H](O)C[C@]56C[C@@H](OC6=O)[C@]43C)[C@@]2(C)CC[C@@H]1O (stereo not given in full)	1.3µM*	-16%	.	.	26
COc1cc(C(=O)N/N=C/c2ccc3c(c2)c2ccccc2n3C)ccc1O	?	-23%	-29%	?	-14
CSc1cccc(N2CC(C(=O)N(Cc3nnc(-c4ccccc4Cl)o3)C3CC3)CC2=O)c1 (stereo not given)	-23%	-14%	-22%	?	-37
O=C(Nc1ccc(Cl)cc1)Nc1ccc(N2CCCC2)c(S(=O)(=O)Nc2ccccc2Cl)c1	5.6µM*	-9%	5µM*	1.6µM*	-99*
CCOC(=O)C1(C(F)(F)F)N=C(C(F)(F)F)Nc2cc(C)c(C)cc21 (stereo not given)	3%	-22%	-5%	?	-38
O=C(NCc1cccn1Cc1ccccc1)Nc1cccc(C(F)(F)F)c1	.	-22%	-1%[46.1 µM]	.	-22
Fc1ccc(C2=CCN(C(c3cccs3)c3nnnn3CCc3ccccc3)CC2)cc1 (stereo not given)	?	-6%	?	-2%[46.1 µM]	?
COc1ccc(N2CCN(S(=O)(=O)c3cc(C)ccc3OC)CC2)cc1	2.8µM*	42%	?	5%[46.1 µM]	10
CCn1c(-c2ccccc2F)nc2cc(NC(C)=O)cc(C(=O)N(C)Cc3c(C)nc4ccccn34)c21	.	0%	.	.	.
COc1cc(Cl)c(C)cc1NC(=O)c1cnc2c(-c3cccc(C)c3)c(C)nn2c1C	.	-5%	-6%[46.1 µM]	.	-2
O=C(NCCc1cccc(Cl)c1)c1cccs1	-10%	7%	-8%[46.1 µM]	?	37
CCOc1ccc(S(=O)(=O)N2CCN(C(=O)c3cc([N+](=O)[O-])ccc3N3CCOCC3)CC2)cc1	14%	-18%	.	.	-14
COCCCNC(=O)c1cccc2c(-c3ccnn3C)coc12	.	-2%	.	.	35
COc1ccc(N2CCN(C3CCCN(S(=O)(=O)c4ccc(C)cc4C)C3)CC2)cc1 (stereo not given)	8.9µM*	22%	.	.	-73*
CC(=O)N(Cc1cccnc1)c1nc2c(C)cc(C)cc2s1	.	4%	1%[46.1 µM]	.	?
COC(=O)C(CC(=O)c1ccc(Br)cc1)n1nc(C)cc1C (stereo not given)	8%	-9%	-14%[46.1 µM]	8%[46.1 µM]	15
Cc1ccc(NC(=O)c2cnc(N3CCN(c4ccccn4)CC3)c3ccccc23)c(Br)c1	7.1µM*	6.3µM*	?	?	-70*
COc1ccc(CN2CCN(Cc3ccc(C(F)(F)F)cc3)CC2)c(OC)c1	?	?	.	.	-26
Fc1ccc(Cn2ccc(-c3cnc(-c4ccccc4)s3)n2)cc1	10µM*	-4%	-26%	?	?
CC(=O)Nc1ccc(S(=O)(=O)N2CCC(c3nnc(-c4ccc(C)cc4)o3)CC2)cc1	-9%	?	-1%[46.1 µM]	0%[46.1 µM]	-96*
S=C1SCN(Cc2cccnc2)CN1Cc1cccnc1	-75%	?	?	?	-95*
COC(=O)C(Cc1c[nH]c2ccccc12)NC(=O)c1cccs1 (stereo not given)	-6%	49%	.	.	62
Cc1cccc(COCC(Cc2ccccc2)N2CCN(C(=O)c3cccc(C)c3)CCC2=O)c1 (stereo not given)	-9%[8.37 µM]	-17%	7.3µM*	-39%	27
COc1cc(NC(=O)CN2C(=O)C(c3ccccc3)=NC23CCCCCC3)cc(OC)c1	-8%	?	-14%	?	?
O=C(N/N=C/c1ccccc1F)c1cc2c(ccc3ccccc32)o1	-12%	-6%	.	.	-9

Screening results from PubChem.
